# Experimental data published in PubChem BioAssay.
# Activity calls are given as the source filed them.
# Molecular target: NADPH oxidase 4 (Homo sapiens) (UniProt Q9NPH5)
# Assay: NOX4-dependent H2O2 signal modulators, primary screen, NOX inhibitor project, cell-based, HEK293-NOX4, tetracycline-induced, Amplex Red fluorescence (AID 1160)
# Conditions: 45 min, higher = more signal, called active from +8 up or from −8 down
# Chain of NADPH oxidase 4 (Homo sapiens) (Q9NPH5 whole entry, looked up): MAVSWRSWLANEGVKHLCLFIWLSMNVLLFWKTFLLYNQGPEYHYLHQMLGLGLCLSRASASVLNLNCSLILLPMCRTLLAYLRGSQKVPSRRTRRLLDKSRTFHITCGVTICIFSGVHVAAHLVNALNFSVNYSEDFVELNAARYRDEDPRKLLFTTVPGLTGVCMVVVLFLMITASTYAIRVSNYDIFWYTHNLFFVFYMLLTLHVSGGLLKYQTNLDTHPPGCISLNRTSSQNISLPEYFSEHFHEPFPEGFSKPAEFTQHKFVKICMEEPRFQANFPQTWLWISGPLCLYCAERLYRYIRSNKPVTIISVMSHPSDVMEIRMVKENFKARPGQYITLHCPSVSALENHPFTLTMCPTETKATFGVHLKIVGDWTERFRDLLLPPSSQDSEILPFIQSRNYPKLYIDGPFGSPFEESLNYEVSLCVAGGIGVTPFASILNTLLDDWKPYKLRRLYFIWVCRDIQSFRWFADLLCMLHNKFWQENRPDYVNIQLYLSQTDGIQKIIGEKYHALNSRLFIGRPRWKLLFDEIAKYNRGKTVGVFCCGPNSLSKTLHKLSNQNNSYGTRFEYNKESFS
row,SMILES,z-score
1,CCN(CC)c1ccc(N2CC=CC34O[C@@H]5/C=C\CCCOC(=O)C5[C@H]3C(=O)N(CCO)[C@@H]4C2=O)cc1 (some centres undefined),-0.72 (inactive)
2,C=CC[C@@]1(C(N)=O)N=C(c2ccc(OCCCO)cc2)O[C@@H]1c1ccccc1CN=[N+]=[N-],0.313 (inactive)
3,O=C1c2ccccc2[C@](Cc2ccccc2I)(C(=O)NC2CC2)[C@H](c2ccc(CO)cc2)N1C1CCCCC1,1.06 (inactive)
4,O=C(NCc1ccccc1)[C@@]1(CCS(=O)(=O)c2ccccc2)N=C(c2ccc(OCCCO)cc2)O[C@H]1c1ccccc1,1.35 (inactive)
5,CCCCCN1CC=CC23O[C@@H]4/C=C\CCCOC(=O)C4[C@H]2C(=O)N(CCCO)[C@@H]3C1=O (some centres undefined),0.42 (inactive)
6,C=CCNC(=O)[C@@H]1[C@H]2C(=O)O[C@H](c3ccccc3)[C@H](c3ccccc3)N2[C@H](c2ccccc2OCCO)[C@@]12C(=O)N(C(=O)OCCOC)c1ccc(C#CCNC(N)=O)cc12,1.54 (inactive)
7,COCCOC(=O)N1C(=O)[C@@]2(c3cc(C#CCCO)ccc31)[C@H](C(=O)N1CCN(c3ncccn3)CC1)[C@H]1C(=O)O[C@H](c3ccccc3)[C@H](c3ccccc3)N1[C@@H]2c1ccccc1OCCO,1.29 (inactive)
8,COc1ccc(CCN2C(=O)[C@@]3(c4ccc([N+](=O)[O-])cc4)CC(=O)N(C4CCCCC4)[C@@H]3c3ccc(CO)cc32)cc1,-0.763 (inactive)
9,CCOC(=O)C[C@H]1[C@H](OC(=O)c2ccc(C(=O)c3ccccc3)cc2)[C@@H](NC(=O)c2ccc(-c3ccccc3)cc2)c2cc(OCCCO)ccc2N1C(=O)c1ccccc1,0.379 (inactive)
10,COC(=O)C(CC#Cc1ccc2c(c1)[C@]1(C(=O)N2)[C@H](c2ccc(O)cc2)N2[C@H](c3ccccc3)[C@H](c3ccccc3)OC(=O)[C@H]2[C@@H]1C(=O)Nc1nc2ccccc2s1)C(=O)OC,0.604 (inactive)
11,O=C1[C@H]2C=C(Br)[C@H](C[C@@H]2OCCCCO)[C@@]12CO2,0.602 (inactive)
12,Cc1ccc(C(C)CC(O)C2C=CC3C(=O)N(c4ccccc4)C(=O)C3N2Nc2ccc([N+](=O)[O-])cc2)o1 (centres undefined),-0.521 (inactive)
13,COCCOC(=O)N1C(=O)[C@@]2(c3cc(C#CCCO)ccc31)[C@H](C(=O)Nc1nc3ccccc3s1)[C@H]1C(=O)O[C@H](c3ccccc3)[C@H](c3ccccc3)N1[C@@H]2c1ccc(OCCO)cc1,0.462 (inactive)
14,CCCCC(O)C1C=CC2C(=O)N(c3ccccc3)C(=O)C2N1Nc1ccccc1F (centres undefined),-4.93 (inactive)
15,[N-]=[N+]=Nc1ccccc1C[C@]1(C(=O)NCC(O)CO)N=C(c2ccc(OCCCO)cc2)O[C@H]1c1ccccc1N=[N+]=[N-] (some centres undefined),-0.295 (inactive)
16,C=C(CCCC)/C(=C/C[C@@H](OC(C)=O)c1ccccc1OCCO)c1cnc2ccccc2c1,-1.61 (inactive)
17,OC([C@@H]1CC(c2ccccc2)=NO1)[C@H]1CC(c2ccccc2)=NO1 (some centres undefined),-0.0169 (inactive)
18,[N-]=[N+]=NCc1ccccc1[C@H]1OC(c2ccc(OCCCO)cc2)=N[C@@]1(Cc1ccccc1)C(=O)NCc1ccccc1,0.113 (inactive)
19,O=C(NCc1ccccc1)[C@@H]1c2ccccc2C(=O)N(CC23CC4CC(CC(C4)C2)C3)[C@H]1c1ccc(CO)cc1,0.191 (inactive)

# Molecular target: NADPH oxidase 5 (Homo sapiens) (UniProt Q96PH1)
# Sequence (Q96PH1 whole entry, looked up): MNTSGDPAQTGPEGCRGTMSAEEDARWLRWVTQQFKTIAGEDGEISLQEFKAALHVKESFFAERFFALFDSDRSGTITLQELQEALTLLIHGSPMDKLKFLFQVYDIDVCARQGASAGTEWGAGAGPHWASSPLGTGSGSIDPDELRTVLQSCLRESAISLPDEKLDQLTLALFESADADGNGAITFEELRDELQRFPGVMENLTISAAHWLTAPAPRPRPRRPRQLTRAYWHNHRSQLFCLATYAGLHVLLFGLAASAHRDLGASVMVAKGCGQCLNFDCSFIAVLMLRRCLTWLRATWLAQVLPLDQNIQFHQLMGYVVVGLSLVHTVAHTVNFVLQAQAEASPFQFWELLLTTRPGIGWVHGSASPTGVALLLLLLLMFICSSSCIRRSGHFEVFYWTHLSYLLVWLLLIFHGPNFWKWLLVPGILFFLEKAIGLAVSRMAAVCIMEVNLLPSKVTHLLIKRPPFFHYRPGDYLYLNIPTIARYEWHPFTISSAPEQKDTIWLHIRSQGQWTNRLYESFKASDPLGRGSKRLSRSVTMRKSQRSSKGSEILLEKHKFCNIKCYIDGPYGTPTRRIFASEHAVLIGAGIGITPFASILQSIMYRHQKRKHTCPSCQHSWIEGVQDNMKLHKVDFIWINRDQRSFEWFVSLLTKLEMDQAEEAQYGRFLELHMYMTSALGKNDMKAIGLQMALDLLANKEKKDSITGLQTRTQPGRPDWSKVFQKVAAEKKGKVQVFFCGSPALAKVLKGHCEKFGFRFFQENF
# Assay: NOX5-dependent H2O2 signal modulators, primary screen, NOX inhibitor project, cell-based, HEK293-NOX5, Amplex Red fluorescence (AID 1161)
# Conditions: HEK293-NOX5, ionomycin, 45 min, higher = more signal
row,SMILES,z-score
1,O=C1C2C=CC(C(O)C3CCCCC3)N(Nc3ccc([N+](=O)[O-])cc3)C2C(=O)N1c1ccccc1 (centres undefined),-4.06
2,C=CCNC(=O)[C@H]1[C@@H]2C(=O)O[C@@H](c3ccccc3)[C@@H](c3ccccc3)N2[C@@H](c2ccc(OCCO)cc2)[C@]12C(=O)N(C(=O)OCCOC)c1ccccc12,-1.51
3,O=C1C2C=CC(C(O)c3c(F)cccc3Cl)N(Nc3ccccc3)C2C(=O)N1c1ccccc1 (centres undefined),-2.42
4,CC(C)c1ccc(NN2C(C(O)c3cc(C(F)(F)F)cc(C(F)(F)F)c3)C=CC3C(=O)N(c4ccccc4)C(=O)C32)cc1 (centres undefined),-4.2
5,[N-]=[N+]=NCc1ccccc1C[C@]1(C(=O)O)N=C(c2ccc(OCCCO)cc2)O[C@H]1c1ccccc1N=[N+]=[N-],-1.92
6,O=C1O[C@H](c2ccccc2)[C@H](c2ccccc2)N2[C@H]1[C@@H](C(=O)NC[C@H](O)c1ccccc1)[C@]1(C(=O)Nc3ccccc31)[C@H]2c1ccc(OCCO)cc1,1.34
7,COC(=O)[C@@]1(Cc2ccc(F)cc2)[C@H]2c3cc(C(=O)N4CCCC4)n(Cc4ccc(C)o4)c3C[C@H]2CN1C(=O)c1ccccc1,-3.03
8,COc1ccc([Si](C)(C)[C@H]2[C@H](CCn3cc([C@H](O)c4ccccc4)nn3)O[C@@]3(C(=O)N(Cc4cccc(N5CCOC5=O)c4)c4ccccc43)[C@@H]2C)cc1,2.28
9,COc1ccc(CCNC(=O)[C@@]2(C)c3ccccc3C(=O)N(Cc3cc(F)cc(C(F)(F)F)c3)[C@H]2c2ccc(CO)cc2)cc1,-1.5
10,O=C1O[C@@H](c2ccccc2)[C@@H](c2ccccc2)N2[C@@H](c3ccc(OCCO)cc3)[C@]3(C(=O)Nc4ccccc43)[C@@H](C(=O)NC[C@H](O)c3ccccc3)[C@H]12,0.81
11,C=C(/C(=C/C[C@@H](OC(C)=O)c1ccc(OCCO)cc1)c1cnc2ccccc2c1)C(C)C,-2.24
12,O=C1OCC=C[C@H]2OC34C=CCN(CCN5CCOCC5)C(=O)[C@H]3N(CCCO)C(=O)[C@@H]4[C@@H]12 (some centres undefined),0.375
13,C=CC[C@]1(C(=O)NCCCOC)N=C(c2ccc(OCCCO)cc2)O[C@H]1c1ccccc1N=[N+]=[N-],-0.678
14,COCC(=C=CC[C@H](O)c1ccccc1OCCO)C[C@H](O)c1cc(Cl)cc(Cl)c1O,-3.1
15,COC(=O)c1c(CC[C@@H](CO)NC(=O)N2CCC[C@H]2Cn2cc(-c3ccccn3)nn2)oc(C(C)=O)c1C(=O)OC,-1.84
16,C=CCN(Cc1ccccc1)C(=O)C(c1cccs1)N(CCOCCO)C(=O)/C=C\C(=O)O (centres undefined),-0.659
17,CCN(CC)c1ccc(N2CC=CC34O[C@@H]5/C=C\CCCOC(=O)C5[C@H]3C(=O)N(CCO)[C@@H]4C2=O)cc1 (some centres undefined),0.733
18,C=CC[C@@]1(C(N)=O)N=C(c2ccc(OCCCO)cc2)O[C@@H]1c1ccccc1CN=[N+]=[N-],-0.802

row,SMILES,z-score
1,O=C1c2ccccc2[C@](Cc2ccccc2I)(C(=O)NC2CC2)[C@H](c2ccc(CO)cc2)N1C1CCCCC1,2.45
2,O=C(NCc1ccccc1)[C@@]1(CCS(=O)(=O)c2ccccc2)N=C(c2ccc(OCCCO)cc2)O[C@H]1c1ccccc1,1.33
3,CCCCCN1CC=CC23O[C@@H]4/C=C\CCCOC(=O)C4[C@H]2C(=O)N(CCCO)[C@@H]3C1=O (some centres undefined),2.13
4,C=CCNC(=O)[C@@H]1[C@H]2C(=O)O[C@H](c3ccccc3)[C@H](c3ccccc3)N2[C@H](c2ccccc2OCCO)[C@@]12C(=O)N(C(=O)OCCOC)c1ccc(C#CCNC(N)=O)cc12,-0.131
5,COCCOC(=O)N1C(=O)[C@@]2(c3cc(C#CCCO)ccc31)[C@H](C(=O)N1CCN(c3ncccn3)CC1)[C@H]1C(=O)O[C@H](c3ccccc3)[C@H](c3ccccc3)N1[C@@H]2c1ccccc1OCCO,0.437
6,COc1ccc(CCN2C(=O)[C@@]3(c4ccc([N+](=O)[O-])cc4)CC(=O)N(C4CCCCC4)[C@@H]3c3ccc(CO)cc32)cc1,-0.0167
7,CCOC(=O)C[C@H]1[C@H](OC(=O)c2ccc(C(=O)c3ccccc3)cc2)[C@@H](NC(=O)c2ccc(-c3ccccc3)cc2)c2cc(OCCCO)ccc2N1C(=O)c1ccccc1,0.551
8,COC(=O)C(CC#Cc1ccc2c(c1)[C@]1(C(=O)N2)[C@H](c2ccc(O)cc2)N2[C@H](c3ccccc3)[C@H](c3ccccc3)OC(=O)[C@H]2[C@@H]1C(=O)Nc1nc2ccccc2s1)C(=O)OC,2.21
9,O=C1[C@H]2C=C(Br)[C@H](C[C@@H]2OCCCCO)[C@@]12CO2,0.188
10,Cc1ccc(C(C)CC(O)C2C=CC3C(=O)N(c4ccccc4)C(=O)C3N2Nc2ccc([N+](=O)[O-])cc2)o1 (centres undefined),-1.27
11,COCCOC(=O)N1C(=O)[C@@]2(c3cc(C#CCCO)ccc31)[C@H](C(=O)Nc1nc3ccccc3s1)[C@H]1C(=O)O[C@H](c3ccccc3)[C@H](c3ccccc3)N1[C@@H]2c1ccc(OCCO)cc1,1.37
12,CCCCC(O)C1C=CC2C(=O)N(c3ccccc3)C(=O)C2N1Nc1ccccc1F (centres undefined),-1.88
13,[N-]=[N+]=Nc1ccccc1C[C@]1(C(=O)NCC(O)CO)N=C(c2ccc(OCCCO)cc2)O[C@H]1c1ccccc1N=[N+]=[N-] (some centres undefined),-1.67
14,C=C(CCCC)/C(=C/C[C@@H](OC(C)=O)c1ccccc1OCCO)c1cnc2ccccc2c1,-1.79
15,OC([C@@H]1CC(c2ccccc2)=NO1)[C@H]1CC(c2ccccc2)=NO1 (some centres undefined),0.357
16,[N-]=[N+]=NCc1ccccc1[C@H]1OC(c2ccc(OCCCO)cc2)=N[C@@]1(Cc1ccccc1)C(=O)NCc1ccccc1,-0.549
17,O=C(NCc1ccccc1)[C@@H]1c2ccccc2C(=O)N(CC23CC4CC(CC(C4)C2)C3)[C@H]1c1ccc(CO)cc1,-1.55
